Measurements reported in PubChem BioAssay AID743286 (National Center for Advancing Translational Sciences (NCATS), 2014).
Out of some 1,100 compounds screened, about 340 (31%) were called active. Another 40% or so got no clear call; they are omitted. The list is a sample of the results. A number with no mark means an inactive call. Calls follow the shape of the dose curve; as a rule, active = well fitted inhibition curve with a large enough effect; inconclusive = small, poorly fitted or top-dose-only effect; inactive = flat fitted curve, though single readings scatter.

Target: Phosphatidylinositol 5-phosphate 4-kinase type-2 alpha (Homo sapiens) (UniProt P48426)
Sequence (P48426 whole entry, looked up): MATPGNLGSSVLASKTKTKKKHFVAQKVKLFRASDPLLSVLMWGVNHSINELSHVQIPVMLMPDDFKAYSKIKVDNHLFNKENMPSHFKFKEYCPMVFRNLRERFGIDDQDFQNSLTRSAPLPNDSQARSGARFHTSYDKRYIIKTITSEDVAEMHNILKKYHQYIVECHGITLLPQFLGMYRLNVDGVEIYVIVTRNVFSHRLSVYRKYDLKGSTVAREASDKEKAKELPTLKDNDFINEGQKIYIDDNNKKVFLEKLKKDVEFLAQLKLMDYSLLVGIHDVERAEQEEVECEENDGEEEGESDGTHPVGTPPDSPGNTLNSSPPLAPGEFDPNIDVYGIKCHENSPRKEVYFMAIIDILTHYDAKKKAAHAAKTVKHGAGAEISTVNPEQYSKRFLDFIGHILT
Test: qHTS for Inhibitors of PI5P4K: Confirmation in Primary Assay; also: nearly all actives have a fitted effect of over 65% in size
Details: PI5P4Kalpha enzyme, ADP-Glo luminescence, 60 min; series mostly up to 76.9 µM; activity change, negative = inhibition: at the top concentration
Summary of the method: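 ADP-Glo luminescence end-point quantifies ADP from 60-min room-temperature turnover of PI5P by PI5P4Kα. ATP 5 µM final; buffer 0.038 M HEPES pH 7.4, 0.28 mM EGTA, 0.1% CHAPS, 5% DMSO.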
% is scaled to controls: 0 for no effect and ±100 for the full control effect; potency is read from the fitted curve at half-maximal effect.

Row | Compound | activity change, negative = inhibition | Potency
1 | Cc1ccc(-c2csc(NC(=O)c3ccc(Br)cc3)c2C(=O)O)cc1 | – | 14.1 µM (active)
2 | COCCn1nnnc1C(c1cc2cc(OC)c(OC)cc2[nH]c1=O)N1CCN(c2ccc(O)cc2)CC1 (stereo unspecified) | -13.5% | –
3 | COc1ccc(C(CNC(=O)c2ccc(OCc3cscn3)cc2)N2CCCC2)cc1 (stereo unspecified) | -4.41% | –
4 | Oc1cc2c(cc1C(c1ccc(Cl)c(Cl)c1)N1CCCC1)OCO2 (stereo unspecified) | – | 12.6 µM (active)
5 | COc1ccc(C(=O)N2CCC2(C)C(=O)O)cc1F (stereo unspecified) | -4.7% | –
6 | COC(=O)c1c(NC(C)=O)sc(C(=O)Nc2ccccc2)c1C | -0.19% | –
7 | O=S(=O)(O)c1cc(O)c2cc(Nc3ccccc3)ccc2c1 | – | 2 µM (active)
8 | O=C(CSc1nc(O)cc(=O)n1-c1ccccc1)Nc1nc2ccccc2s1 | -23.2% | –
9 | NS(=O)(=O)c1cccc(NC(=O)CSc2nnnn2-c2ccccc2)c1 | 1.94% | –
10 | Cc1ccn2c(NC3CCCC3)c(-c3cccs3)nc2c1 | 6.53% | –
11 | CCOC(=O)N1CCN(C(=O)CCS(=O)(=O)c2ccc3c(c2)CCN3C(=O)CC)CC1 | 4.08% | –
12 | CC(C)NC(=O)c1onc(CSc2ccccc2F)c1C(=O)O | -0.693% | –
13 | O=C(COc1ccccc1)Nc1cccc(-c2ccc(N3CCOCC3)nn2)c1 | -18.8% | –
14 | COc1cc(C(=O)Nc2scc(-c3ccccc3)c2C(=O)O)cc(OC)c1OC | – | 12.6 µM (active)
15 | CCNC(=O)COC(=O)c1cc(-c2ccco2)nc2ccccc12 | – | 14.1 µM (active)
16 | COc1ccccc1NC(=O)Cc1nnc(SCC(=O)Nc2ccccc2F)n1C | -1.37% | –
17 | CC(NC(=O)c1ccnn1C)C1CCCO1 (stereo unspecified) | 7.18% | –
18 | COCCNC(=O)C(c1ccc(Cl)cc1)N(Cc1ccco1)C(=O)CCC(=O)Nc1ccccn1 (stereo unspecified) | 0.846% | –
19 | Cc1ccccc1CNC(=O)c1ccc2nc([C@@H]3O[C@H](CO)[C@H](O)[C@H](O)[C@H]3O)[nH]c2c1 | 1.11% | –
20 | O=C1NN=C2CCCCCC12 (stereo unspecified) | 3.7% | –
21 | COc1ccc(-c2nnn(CC(=O)N(CC(=O)NC3CCCC3)c3ccccc3)n2)cc1OC | 0.286% | –
22 | Clc1ccc2nc(-c3ccco3)c(Cc3ccccc3)n2c1 | -25.6% | –

Row | Compound | activity change, negative = inhibition | Potency
23 | O=C(Cn1cnc2scc(-c3cccc([N+](=O)[O-])c3)c2c1=O)NCc1ccco1 | – | 11.2 µM (active)
24 | COc1ccc(S(=O)(=O)N(C(=O)c2ccco2)c2cc3sc(=O)oc3c3ccccc23)cc1 | -19.6% | –
25 | CCC(C)n1c(SCC(=O)Nc2ccc3[nH]c(=O)[nH]c3c2)nc2ccccc2c1=O (stereo unspecified) | -23.7% | –
26 | O=C(Nc1nc(-c2ccco2)cs1)c1ccccc1 | -26.7% | –
27 | CC1Cc2ccccc2N1C(=O)CNc1cccc(S(=O)(=O)N2CCCC2)c1 (stereo unspecified) | -3.8% | –
28 | CC(=O)NC(c1cccs1)c1cc([N+](=O)[O-])c2cccnc2c1O (stereo unspecified) | – | 12.6 µM (active)
29 | CCn1c(SCc2nc3sc(C(=O)O)c(C)c3c(=O)[nH]2)nc2ccccc21 | – | 12.6 µM (active)
30 | COc1ccccc1N1CCN(C(=O)c2ccc(C(C)(C)C)cc2)CC1 | 0.452% | –
31 | Nc1sc2c(c1C(=O)c1ccccc1)CCCC2 | -22.2% | –
32 | CCCn1c(=O)c2[nH]c(-c3ccc(S(=O)(=O)O)cc3)nc2n(CCC)c1=O | – | 14.1 µM (active)
33 | Cc1cc(NC(=O)Nc2ccccc2[N+](=O)[O-])no1 | -3.15% | –
34 | Cc1ccc(-c2cc3c(n2-c2ccc(C(=O)O)cc2)CCCC3=O)cc1 | – | 15.8 µM (active)
35 | CCOc1ccc(NC(=O)N2CCC(n3nnc4ccccc43)CC2)cc1 | 1.23% | –
36 | Cn1nnnc1Sc1ncnc2scc(-c3ccccc3C(F)(F)F)c12 | – | 17.8 µM (active)
37 | COc1cccc2c1C(=O)C[C@]1(CCCC[C@@H]1C)O2 | -0.193% | –
38 | CN(CC(=O)Nc1c(Cl)cccc1Cl)C(=O)c1cccc(-n2cccc2)c1 | – | 14.1 µM (active)
39 | CC1CCCCC1NC(=O)COC(=O)c1c2c(nc3ccccc13)/C(=C\c1ccco1)CC2 (stereo unspecified) | – | 1.26 µM (active)
40 | COc1ccccc1Cc1c(-c2ccco2)nc2c(C)cc(Br)cn12 | -11.9% | –
41 | C[C@H]1CN=C(Nc2ccccc2)N1CCCC1CCCCC1 | -0.725% | –
42 | O=S(=O)(c1ccc(Br)cc1)N1CCCc2ccccc21 | 7.69% | –
43 | O=C(COc1ccc([N+](=O)[O-])cc1)Nc1cccnc1 | -5.44% | –
44 | Nc1nc(Nc2ccccc2)sc1C(=O)c1ccccc1 | – | 7.94 µM (active)

Row | Compound | activity change, negative = inhibition | Potency
45 | NC(=O)c1c(NC(=O)CN2CCCC2)sc2c1CCCC2 | -1.83% | –
46 | CC(C)N(CCC(=O)c1ccc2ccccc2c1)Cc1ccccc1 | -9.41% | –
47 | OCCNc1nc(Nc2ccc(Cl)c(Cl)c2)nc2ccccc12 | – | 31.6 µM (active)
48 | Cc1ccc(S(=O)(=O)N(C(=O)c2ccco2)c2cc3sc(=O)oc3c3ccccc23)cc1 | -5.53% | –
49 | COc1ccccc1N(CC(=O)N1CCC(C(N)=O)CC1)S(=O)(=O)c1ccccc1 | -7.71% | –
50 | Nc1c(C(=O)O)cnc2c(-c3ccc(Cl)cc3)cnn12 | – | 6.31 µM (active)
51 | O=C(O)c1cc2c(N3CCC(Cc4ccccc4)CC3)ncnc2s1 | – | 3.98 µM (active)
52 | COc1ccc(C(=O)c2sc(Nc3ccccc3F)nc2N)cc1 | – | 5.62 µM (active)
53 | COc1ccc(N2CSC3=C(C#N)C(c4ccc(OC)c(OC)c4)CC(=O)N3C2)c(OC)c1 (stereo unspecified) | – | 12.6 µM (active)
54 | Cc1cc2ccccc2nc1SCC(=O)NC1CCCC1 | 3.8% | –
55 | Cc1csc(NC(=O)CSc2sc3c(O)cc(=O)[nH]c3c2C#N)n1 | – | 14.1 µM (active)
56 | CSc1ncccc1C(=O)Nc1ccc(OC(F)(F)F)cc1 | 11.7% | –
57 | CC(C)C(=O)Nc1nnc(NC(=S)Nc2ccccc2)s1 | – | 20 µM (active)
58 | COc1ccc(OC)c(NC(=O)COC(=O)c2cc3c(s2)CCC3)c1 | – | 12.6 µM (active)
59 | Cc1ccc(NCC(=O)Nc2ccc(Br)cc2)cc1C | 8.83% | –
60 | O=C(COC(=O)c1ccc(NS(=O)(=O)c2cccs2)cc1O)Nc1nc2ccccc2s1 | – | 20 µM (active)
61 | CC(C)C(=O)N1CCN(c2ccccc2NC(=O)c2ccco2)CC1 | -2.64% | –
62 | Cc1ccc(NC(=O)CN(C)C(=O)c2cccc(-n3cccc3)c2)cc1 | – | 20 µM (active)
63 | COc1cc(CNc2ccc(N3CCCC3)cc2)cc(Cl)c1OC | -18.4% | –
64 | c1ccc2c(CCNc3ncnc4nc[nH]c34)c[nH]c2c1 | – | 17.8 µM (active)
65 | COc1ccc2c(c1)c(=O)oc1c(C)c(OCc3cc(C(=O)O)oc3C)ccc12 | – | 17.8 µM (active)
66 | Cc1ccc(-c2csc3ncnc(NCCC(=O)O)c23)cc1C | – | 14.1 µM (active)
